# Screening data from PubChem.
# Shown are actives, neighbours in structure and some others; about 19% of the full set was active somewhere.
# DT40 TDP1 CPT: qHTS for Inhibitors of human tyrosyl-DNA phosphodiesterase 1 (TDP1): qHTS in cells in presence of CPT; chicken DT40 Tdp1-/-;hTDP1 cells + 20 nM CPT, ATP luminescence, 48 h; Potency, µM (titrated, usually from 46.2 µM), for inactives: at the highest dose activity change, negative = growth inhibition, usual class: inhibitors; 12% of 420,000 active; also: nearly all actives have a fitted effect of over 55% in size
#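 Chicken DT40 Tdp1-/- cells stably complemented with human TDP1 were seeded at 400 cells/well in medium containing 20 nM camptothecin, exposed to pin-transferred compounds, and grown at 37 °C for at least 48 hr. Viability was read as ATP luminescence.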
# HT1080-NT tox: qHTS for induction of synthetic lethality in tumor cells producing 2HG: qHTS for the HT-1080-NT fibrosarcoma cell line; HT-1080-NT fibrosarcoma viability, CellTiter-Glo ATP luminescence, 48 h; Potency, µM (top dose mostly 46.1 µM), without a hit: at the highest dose activity, negative = less viability, most hits filed as cytotoxic; 1.6% of 360,000 active; AID 686970, 2013;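 also: NT is the 2HG producing partner of a matched IDH1 knockdown line; 0% = DMSO-treated cells and -100% = media-only wells without cells; nearly all actives have a fitted effect of over 55% in size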
#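 Fibrosarcoma NT cells, 750 per well in 5% FBS RPMI, were exposed to compound for 48 hours. Viability: CellTiter-Glo luminescence.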
# HT1080 IDH1KD tx: qHTS for induction of synthetic lethality in tumor cells producing 2HG: qHTS for the HT-1080-IDH1KD cell line | HT-1080 IDH1 knockdown viability, ATP luminescence, 48 h | Potency, µM (highest dose often 46.1 µM), inactives show top-dose activity, negative = toxicity, actives largely listed as cytotoxic | 2% of 360,000 active | AID 686971, 2013;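 also: 0% = DMSO wells and -100% = cell-free medium wells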
#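 Assay cells: HT-1080 with IDH1 knockdown, 750 per well, RPMI/5% FBS. Exposure: 48 h at 37 °C following 2 h pre-incubation. Read: CellTiter-Glo luminescence; fitted concentration-response, curve class assigned.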
# KB-3-1 cytotox: qHTS assay for MDR1-selective chemotherapeutics: Primary screen using the parental adenocarcinoma cell KB-3-1; 1.4% of 400,000 active; Potency, µM (highest dose often 46.1 µM), hits mostly cytotoxic; KB-3-1 viability, CellTiter-Glo ATP luminescence, 72 h; also: nearly all actives have a fitted effect of over 60% in size
#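 Screening of KB-3-1 cells (DMEM, 10% FBS, phenol-red free) ran from lowest to highest compound concentration; after 72 h at 37 °C viability was read luminescently and curves fitted.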
# KB-V1 cytotox: qHTS assay for MDR1-selective chemotherapeutics: Primary screen using the drug-selected MDR subline cells KB-V1; Potency, µM (highest dose often 46.1 µM), hits mostly cytotoxic; KB-V1 MDR cells viability, CellTiter-Glo, 72 h; 3.4% of 400,000 active; also: nearly all actives have a fitted effect of over 60% in size
#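 qHTS viability screen in drug-selected KB-V1 MDR cells: 72 h compound treatment at 37 degrees C, ATP luminescence end point.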
# TDP1 cell noCPT: qHTS for Inhibitors of human tyrosyl-DNA phosphodiesterase 1 (TDP1): qHTS in cells in absence of CPT | DT40 Tdp1-/- hTDP1 cells, no CPT, ATP luminescence, 48 h | Potency, µM (series often up to 46.2 µM), for the others: top-dose activity change, negative = growth inhibition, hits mostly inhibitors | 15% of 420,000 active | AID 686978, 2013; also: nearly all actives have a fitted effect of over 55% in size
#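 A cellular qHTS used chicken DT40 cells lacking endogenous Tdp1 but carrying stably transfected human TDP1. Compounds were applied without camptothecin, and cell growth kinetics were judged by ATP-dependent luminescence after ≥48 hr.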
# Active calls of the source: *; i = inactive; ? = inconclusive; · = no result shown; [ ] = remark or other dose. Calls follow the shape of the dose curve; as a rule, active = well fitted curve in the direction sought with a large enough effect; inconclusive = small, poorly fitted or top-dose-only effect, or another doubt; inactive = no such curve, though single readings can be large; an effect the other way counts as inactive or inconclusive. Unless noted, % is scaled to controls: 0 for no effect and ±100 for the full control effect; potency is read from the fitted curve at half-maximal effect.
SMILES,DT40 TDP1 CPT,HT1080-NT tox,HT1080 IDH1KD tx,KB-3-1 cytotox,KB-V1 cytotox,TDP1 cell noCPT
O=C(C[n+]1ccccc1Br)c1ccc2c(c1)CCCC2,?,·,·,?,i,20µM*
CCOc1ccc(Cn2c(CNS(=O)(=O)c3cccs3)nc3cccnc32)cc1,?,·,·,·,·,23µM*
CCc1ccc(NC(=O)N(Cc2cn(CC)c3ccccc23)C2CCCCC2)cc1,7.3µM*,·,·,?,i,12µM*
COc1ccc(S(=O)(=O)N(CC(=O)NN=C2CCN(C)CC2)c2cc(Cl)ccc2OC)cc1OC,14%,-2%,-18%,i,?,1%
Cc1ccc(CNC(=O)Cn2c(=O)n(-c3ccc(Cl)cc3)c(=O)c3c(C)c(C)sc32)cc1,-8%,·,·,i,?,-4%
COc1ccc(C(O)(CCC(C)C)C(CN2CCOCC2)c2ccc(Cl)cc2)cc1 (stereo not drawn),?,?,?,?,26µM*,15µM*
N#CN=C1CCCCCN1CC(N)=O,0%,-4%,9%,i,i,-5%
COc1ccc2nc(NC(=O)c3ccc([N+](=O)[O-])o3)sc2c1,23µM*,?,18µM*,18µM*,?,13µM*
CCOC(=O)c1c(C)oc2c1cc(NS(=O)(=O)c1ccc(C)cc1)c1ccccc12,?,·,·,i,i,21µM*
CCCNC(=O)Cn1nc(-c2ccc(F)cc2)c2cnc3ccc(F)cc3c21,-9%,·,·,i,i,0%
O=C(O)c1cccc(NS(=O)(=O)c2ccc(-c3ccc(S(=O)(=O)Nc4cccc(C(=O)O)c4)cc3)cc2)c1,2%,-6%,-2%,i,i,-8%
COc1ccc(N2CCN(C(=O)CC3NC4CCCCC4NC3=O)CC2)cc1 (stereo not drawn),-2%,-2%,4%,i,?,-6%
O=c1[nH]c(C2CCN(S(=O)(=O)c3ccc(S(=O)(=O)NC4CC4)cc3)CC2)nc2c1nnn2Cc1cccc(F)c1,16µM*,?,-27%,?,i,?
O=C1c2ccc3c4c(ccc(c24)C(=O)N1c1cccc(O)c1)CC3,-8%,3%,14%,i,i,?
O=C1CC[C@H](O)CCN1[C@H](CSc1ccccc1)Cc1ccccc1,?,11%,0%,i,i,?
COC(=O)c1c(NC(=O)c2nn(C)cc2Cl)sc2c1CCCC2,?,8%,7%,i,5.8µM*,?
CC1CCCCC1NC(=O)c1cccc(S(=O)(=O)N2CCN(C)CC2)c1 (stereo not drawn),23%,4%,2%,?,i,1%
COC(=O)c1ccc2nc(-c3ccc(F)cc3)c(CC3CCCCC3)n2c1,26µM*,-12%,-1%,i,?,21µM*
Cc1ccc(-c2noc(C3CCCN(S(=O)(=O)c4ccc5ccccc5c4)C3)n2)o1 (stereo not drawn),?,1%,9%[9.24 µM],i,i,-24%
Cc1[nH]c2ccccc2c1SCCN,?,-1%,-1%,i,i,?
COc1ccc(C)cc1-n1nnnc1SCC(=O)NC1CC1,3%,-3%,-5%,i,?,3%
CC(=O)Nc1ccc(NC(=O)CSc2ncc(C(=O)Nc3ccc(F)cc3)c(=O)n2C)cc1,18µM*,-22%,?,i,i,21µM*
Cc1nc(N2CCN(S(=O)(=O)c3cccc4nonc34)CC2)c2c3c(sc2n1)CCCC3,?,6%,19%[9.24 µM],i,i,16µM*
Cc1ccc(-n2ncc3c(=O)n(CC(=O)N4CCN(c5ccccc5)CC4)cnc32)cc1,-24%,0%,-5%,i,?,-23%
O=C1NC(Cc2ccccc2)c2nc3ccc(F)cc3c(=O)n2-c2ncccc21 (stereo not drawn),?,-2%,-8%,i,i,21µM*
SMILES,DT40 TDP1 CPT,HT1080-NT tox,HT1080 IDH1KD tx,KB-3-1 cytotox,KB-V1 cytotox,TDP1 cell noCPT
CC(C)c1nccn1S(=O)(=O)c1cccc([N+](=O)[O-])c1,-1%,-1%,2%,i,i,-2%
CN(C)S(=O)(=O)c1ccc(NC(=S)NC(=O)c2cccs2)cc1,?,16%,3%,i,i,?
COc1ccc(C)cc1-n1nnnc1SCn1nnc2ccccc2c1=O,16µM*,-14%,-23%,?,?,16µM*
COc1ccc(CN(C)C(=O)c2sccc2-c2ccccc2)c(OC)c1,?,-13%,-18%,i,i,?
COc1ccccc1CNC(=O)c1ccc2nc3[nH]c4ccccc4c3nc2c1,?,?,?,?,i,8.2µM*
O=S(=O)(Nc1ccc(O)c(Sc2nc3ccccc3s2)c1)c1ccc(Cl)cc1,-29%,2%,-17%,?,16µM*,-24%
Cn1ncc([N+](=O)[O-])c1C(=O)Nc1ccc(Cl)cc1,-10%,-3%,-3%,i,i,17%
Cc1ccnc2nc(C(=O)OCC(=O)NCCc3ccccc3)nn12,14%,2%,-9%,i,i,12%
O=C(NC(c1ccc(F)cc1)c1cnccn1)C1CCN(CCOc2ccc(Cl)cc2Cl)CC1 (stereo not drawn),?,?,?,i,i,16µM*
COc1ccccc1-c1nc2c(c(SCc3cc(C)ccc3C)n1)Cc1c(CO)cnc(C)c1O2,9.2µM*,·,·,i,i,10µM*
OC[C@@H]1CN(Cc2ccc(F)cc2)C[C@H](n2cnc3c(Nc4ccccc4)ncnc32)O1,?,12%,8%,i,i,?
O=C(Nc1ccccc1)N1CCC2(CC1)CCN(C(=O)c1cccc(F)c1)CC2,-7%,·,·,·,·,?
CCN(c1ccccc1)S(=O)(=O)c1ccc(OC)c(NC(=O)c2ccccc2OC)c1,21µM*,-10%,-6%,i,i,?
COCCN(Cc1cc2cc(C)ccc2n2nnnc12)C(=S)Nc1ccc(C)cc1,18µM*,-6%,-9%,i,?,23µM*
